Data reported in PubChem BioAssay (NCATS).
Values joined by “and” are separate entries in the source; they are usually repeats but may differ in a detail not shown here. Identical values can stand only once. Inconclusive results are not listed. A call without a number means that no potency is given here. Unmarked numbers belong to inactive results. Active and inactive are the calls of the source. Calls follow the shape of the dose curve; as a rule, active = well fitted cell-killing curve with a large enough effect; inconclusive = small, poorly fitted or top-dose-only effect, or effect the other way; inactive = no such curve, though single readings can be large or run the other way.

What was measured:
[1] = Viability qHTS for spleen associated tyrosine kinase inhibitor (SYKi) naive MV4-11 cells (AID 1963823); also: nearly all actives have a fitted effect of over 40% in size
How it was run: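 Viability of MV4-11 AML cells lacking prior SYK inhibitor exposure is scored by CellTiter-Glo luminescence following 72 hr compound incubation at 37 C, 5% CO2, seeded at 500 cells per well.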

[2] = Viability qHTS for spleen associated tyrosine kinase inhibitor (SYKi) drug resistant MV4-11 cells (AID 1963824); also: nearly all actives have a fitted effect of over 35% in size
How it was run: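 CellTiter-Glo luminescence, read 10 min after reagent addition, reports viability after a 72 hr compound exposure. Cells are an MV4-11 line made resistant to SYK inhibition, seeded at 500 per well onto compound-containing plates.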
Potency is read from the fitted curve at half-maximal effect.

`CC(=O)O[C@@H]1[C@H](O[C@@H]2O[C@H](CO)[C@@H](O)[C@H](O)[C@H]2O)[C@@H](O[C@@H]2O[C@@H](C)[C@H](O)[C@@H](O[C@@H]3O[C@H](CO)[C@@H](O)[C@H](O)[C@H]3O)[C@H]2O)[C@H](OC(=O)C23CCC4(C)C(=CCC5C6(C)CC(O)C(O[C@@H]7O[C@H](C(=O)O)[C@@H](O)[C@H](O)[C@H]7O)C(C)(C(=O)O)C6CCC54C)C2CC(C)(C)CC3O)O[C@@H]1C` (stereo partly drawn) showed a viability (% of control) [1] of 92% [at 9.25 µM] and a viability, % of control [2] of 102% [at 9.25 µM].
With `CC1CCC2(C(=O)OC3OC(CO)C(O)C(O)C3O)CCC3(C(=O)O)C(=CCC4C5(C)CCC(OC6OC(C)C(O)C(O)C6O)C(C)(C)C5CCC43C)C2C1C` (stereo not drawn) the Potency [1] was “inactive” and the Potency [2] was “inactive”.
In the case of `C[C@@H]1CN(CCCn2c3ccccc3c3ccccc32)C[C@H](C)N1`, the Potency [1] is reported as 23.7 µM (active) and the Potency [2] is reported as 26.6 µM (active).
With `COc1cc(CO)cc(OC)c1O[C@@H]1O[C@H](CO)[C@@H](O)[C@H](O)[C@H]1O` the Potency [1] was “inactive” and the Potency [2] was “inactive”.
With `O=C(O[C@H]1[C@@H]2C[C@@H]3OC[C@@](O)([C@H]2[C@H](O[C@@H]2O[C@H](CO)[C@@H](O)[C@H](O)[C@H]2O)O3)[C@@H]1O)c1ccccc1` the Potency [1] was “inactive” and the Potency [2] was “inactive”.
For `CN1CCCN(C(=O)c2cccc(-c3ccc(/C=C4\C(=O)Nc5ccc(Cl)cc54)o3)c2)CC1`, the Potency [1] was 0.184 µM (active) and the Potency [2] was 0.461 µM (active).
With `CC(C)C1=CC2C(CC[C@]2(C)O)[C@](C)(O)CC1` (stereo partly drawn) the Potency [1] was “inactive” and the Potency [2] was “inactive”.
With `CC/C=C\C[C@H]1C(=O)C=C[C@@H]1CCCCCCCC(=O)O` the Potency [1] was 16.4 µM (active) and the Potency [2] was 23.1 µM (active).
With `COc1cc2c(cc1OC)/C(=C/c1ccc(O)cc1)C(=O)N2` the Potency [1] was 8.2 µM (active) and the Potency [2] was 18.4 µM (active).
For `O=C1NC(Cc2ccccc2)C(=O)N2CCCC12` (stereo not drawn), the Potency [1] was “inactive” and the Potency [2] was “inactive”.
For `OC[C@H]1O[C@@H](OCc2ccccc2)[C@H](O)[C@@H](O)[C@@H]1O`, the Potency [1] was “inactive” and the Potency [2] was “inactive”.
For `OC1C=C2C3CN(Cc4cc5c(cc43)OCO5)C2CC1O` (stereo not drawn), the Potency [1] was 5.17 µM (active) and the Potency [2] was 5.17 µM (active).
For `Cc1cc(C)c(-c2csc(NC(=O)c3ccccc3)n2)c(C)c1`, the Potency [1] was 6.51 µM (active) and the Potency [2] was 11.6 µM (active).
In the case of `O=c1cc(-c2ccc(O)cc2)oc2cc(OC3OC(CO)C(O)C(O)C3O)c(C3OC(CO)C(O)C(O)C3O)c(O)c12` (stereo not drawn), the Potency [1] is reported as “inactive” and the Potency [2] is reported as “inactive”.
With `COc1ccc(C(OC2OC(CO)C(O)C(O)C2O)C(C)O)cc1` (stereo not drawn) the Potency [1] was “inactive” and the Potency [2] was “inactive”.
With `CC(=O)OCC1=C[C@H](O)[C@@H]2C(C(=O)O)=CO[C@@H](O[C@@H]3O[C@H](CO)[C@@H](O)[C@H](O)[C@H]3O)[C@H]12` the Potency [1] was “inactive” and the Potency [2] was “inactive”.
With `COc1cc(COC2OC(CO)C(O)C(O)C2O)cc(OC)c1O` (stereo not drawn) the Potency [1] was “inactive” and the Potency [2] was “inactive”.
In the case of `O=C(O[C@H]1[C@@H]2C=CO[C@@H](O[C@@H]3O[C@H](CO)[C@@H](O)[C@H](O)[C@H]3O)[C@@H]2[C@@]2(CO)O[C@@H]12)c1ccccc1`, the Potency [1] is reported as “inactive” and the Potency [2] is reported as “inactive”.
For `C[C@H]1[C@@H](O)[C@H](O)C2[C@]3(C)C([C@@H](O)[C@H]4OC(=O)[C@@H]1[C@@]24C)[C@](C)(O)C=C[C@H]3O[C@@H]1O[C@H](CO)[C@@H](O)[C@H](O)[C@H]1O` (stereo partly drawn), the Potency [1] was “inactive” and the Potency [2] was “inactive”.
In the case of `Cc1c(-c2ccc(O)cc2)n(Cc2ccc(OCCN3CCCCCC3)cc2)c2ccc(O)cc12`, the Potency [1] is reported as 18.8 µM (active) and 8.33 µM (active) and the Potency [2] is reported as 23.7 µM (active) and 9.34 µM (active).
In the case of `CCCCC1CCN(CCCC(=O)c2ccccc2C)CC1`, the Potency [1] is reported as 16.4 µM (active) and the Potency [2] is reported as 13 µM (active).
With `CC(C)(OC1OC(CO)C(O)C(O)C1O)C1CCC(O)(CO)C2CC(O)C(C)(O)C2C1` (stereo not drawn) the Potency [1] was “inactive” and the Potency [2] was “inactive”.
With `CCC(C)(OC(C)=O)C(=O)O[C@H]1[C@H](OC(C)=O)[C@]2(CO)[C@H](O)[C@H](O)[C@]3(C)C(=CCC4[C@@]5(C)CC[C@H](O[C@@H]6O[C@H](C(=O)O)[C@@H](O)[C@H](O[C@@H]7OC[C@H](O)[C@H](O[C@@H]8OC[C@H](O)[C@H](O)[C@H]8O)[C@H]7O)[C@H]6O[C@@H]6O[C@H](CO)[C@@H](O)[C@H](O)[C@H]6O)C(C)(C)C5CC[C@]43C)[C@@H]2CC1(C)C` (stereo partly drawn) the Potency [1] was 2.75 µM (active) and the Potency [2] was 2.45 µM (active).
With `C=CC(C)(O)CC/C=C(\C)C(=O)O[C@@H]1[C@@H](O)[C@H](OC(C)(C=C)CC/C=C(\C)C(=O)O)O[C@H](CO)[C@H]1OC(=O)/C(C)=C/CCC(C)(O)C=C` (stereo partly drawn) the Potency [1] was “inactive” and the Potency [2] was “inactive”.
